High-throughput results as filed in PubChem BioAssay.
RORg inh – blocks mouse ROR gamma transcriptional activity | AID 2551 | Potency, µM (highest dose often 53.6 µM), inactives show top-dose activity change, negative = inhibition, actives largely listed as inhibitors | hit rate 5.4% among 310,000 | Drosophila S2 Gal4-RORgamma UAS-luciferase reporter, 20 h; note: nearly all actives have a fitted effect of over 60% in size
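Compounds are pin-transferred onto Drosophila Schneider cells expressing a copper-inducible Gal4–ROR gamma transactivation domain fusion. After 1 hr, copper sulfate is added to 700 uM final; luciferase is read 20 hr later.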
ELG1 repair inh – blocks ELG1-dependent DNA repair in HEK293T cells. HEK293T ELG1-luciferase reporter, luminescence, 16 h; DNA damage induced by 5-fluorouridine. Potency, µM (highest dose often 46.1 µM), inactives show at the highest dose activity change, negative = inhibition, usual class: inhibitors. hit rate 2.3% among 330,000; note: nearly all actives have a fitted effect of over 55% in size
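DMSO vehicle served as the neutral condition. Each well held 2,000 cells given 5-fluorouridine plus compound; after 16 hr at 37 °C/5% CO2, ONE-Glo was added and luciferase measured 30 min later.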
TDP1 cell noCPT – qHTS for Inhibitors of human tyrosyl-DNA phosphodiesterase 1 (TDP1): qHTS in cells in absence of CPT. DT40 Tdp1-/- hTDP1 cells, no CPT, ATP luminescence, 48 h. Potency, µM (top dose mostly 46.2 µM), without a hit: at the top dose activity change, negative = growth inhibition, actives largely listed as inhibitors. hit rate 15% among 420,000. AID 686978, 2013; note: nearly all actives have a fitted effect of over 55% in size
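A cellular qHTS used chicken DT40 cells lacking endogenous Tdp1 but carrying stably transfected human TDP1. Compounds were applied without camptothecin, and cell growth kinetics were judged by ATP-dependent luminescence after ≥48 hr.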
VP16 counter – counter-screen for ROR gamma inhibitors: Gal4-VP16 reporter. Drosophila S2 Gal4-VP16 UAS-luciferase, luminescence, 20 h. AID 2546. hit rate 3.5% among 310,000. Potency, µM (titrated, usually from 53.6 µM), for inactives: at the top dose activity, negative = inhibition, actives largely listed as inhibitors;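 note: Gal4-VP16 expression switched on by copper sulfate through the metallothionein promoter; nearly all actives have a fitted effect of over 50% in size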
TDP1 cell CPT – growth inhibition of DT40 Tdp1-/-;hTDP1 cells with camptothecin (screen for TDP1 inhibitors). chicken DT40 Tdp1-/-;hTDP1 cells + 20 nM CPT, ATP luminescence, 48 h. Potency, µM (highest dose often 46.2 µM), for the others: at the highest dose activity change, negative = growth inhibition, usual class: inhibitors. hit rate 12% among 420,000; note: nearly all actives have a fitted effect of over 55% in size
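Chicken DT40 Tdp1-/- cells stably complemented with human TDP1 were seeded at 400 cells/well in medium containing 20 nM camptothecin, exposed to pin-transferred compounds, and grown at 37 °C for at least 48 hr. Viability was read as ATP luminescence.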
ALOX12 inh – ALOX12 (human) lipoxygenase inhibition | purified 12hLO, xylenol orange hydroperoxide absorbance | Potency, µM (titrated, usually from 108 µM), without a hit: at the highest dose activity change, negative = inhibition, usual class: inhibitors | hit rate 1.1% among 580,000 | AID 1671190
Target sequence (P18054 whole entry, looked up): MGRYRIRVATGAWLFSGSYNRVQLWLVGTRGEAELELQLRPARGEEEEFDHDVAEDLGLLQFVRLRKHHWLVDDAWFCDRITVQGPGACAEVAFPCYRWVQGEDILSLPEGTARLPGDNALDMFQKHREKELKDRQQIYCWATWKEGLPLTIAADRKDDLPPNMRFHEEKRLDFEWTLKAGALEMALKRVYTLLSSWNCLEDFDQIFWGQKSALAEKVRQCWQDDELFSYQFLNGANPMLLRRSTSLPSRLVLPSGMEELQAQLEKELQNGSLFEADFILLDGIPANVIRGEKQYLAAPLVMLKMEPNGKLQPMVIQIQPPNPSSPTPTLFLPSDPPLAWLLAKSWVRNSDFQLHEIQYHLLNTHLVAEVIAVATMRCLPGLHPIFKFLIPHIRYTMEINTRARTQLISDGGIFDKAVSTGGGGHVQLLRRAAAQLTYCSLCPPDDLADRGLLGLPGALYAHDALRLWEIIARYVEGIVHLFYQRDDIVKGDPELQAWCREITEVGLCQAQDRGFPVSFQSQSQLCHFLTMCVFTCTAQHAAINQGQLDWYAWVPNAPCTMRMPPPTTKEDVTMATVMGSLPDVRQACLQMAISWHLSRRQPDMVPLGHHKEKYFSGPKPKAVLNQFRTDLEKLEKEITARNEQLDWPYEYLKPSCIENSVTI
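Hydroperoxide product was detected by ferrous iron/xylenol orange as the 573 to 405 nm absorbance ratio. Arachidonic acid at 40 uM (final) was turned over for 30 min at room temperature by 150 nM human 12hLO, pH 7.0 Hepes buffer, after 15 min compound preincubation.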
Starred values were filed as active, the others as inactive; i = inactive; ? = inconclusive; . = not tested or not shown; [ ] = remark or other dose. Most compounds without a hit are left out; they make up all but 15% or so of the library. Calls come from the whole dose curve; as a rule, active = well fitted curve in the direction sought with a large enough effect; inconclusive = small, poorly fitted or top-dose-only effect, or another doubt; inactive = no such curve, though single readings can be large; an effect the other way counts as inactive or inconclusive. % is set by controls: 0 for no effect and ±100 for the full control effect; potency is the fitted concentration of half-maximal effect.

SMILES | RORg inh | ELG1 repair inh | TDP1 cell noCPT | VP16 counter | TDP1 cell CPT | ALOX12 inh
CCOC(=O)N(C)c1c(CC)nc2c(OCc3cc(Cl)cc(Cl)c3)cccn12 | . | . | 20.6µM* | . | ? | 2.5%
Cc1ccc(CN(C)CC(=O)NC(C)c2ccccc2C)o1 (configuration not stated) | . | . | . | . | . | -57.8%
CCCc1cc(C(=O)N2CC[C@H]3CNC[C@H]32)n(C)n1 | . | . | . | . | . | -0.5%
O=C1CC(SCc2nc3ccccc3[nH]2)C(=O)N1c1ccc(F)cc1 (configuration not stated) | ? | 0.0% | 18.4µM* | ? | ? | -17.5%
O=c1c2ccccc2c(-c2ccc(O)cc2)nn1-c1cccc(C(F)(F)F)c1 | 3.9% | ? | 14.6µM* | -28.9% | 14.6µM* | -27.9%
COc1cccc(NS(=O)(=O)c2ccc(NC(C)=O)cc2)c1 | ? | 1.4% | ? | -7.3%[0.365 µM] | ? | 20.6%
Nc1c(C(=O)NC2CC2)sc2nc3c(c(-c4ccco4)c12)CC/C3=C/c1ccco1 | -20.1% | 6.0% | 16.4µM* | -22.5% | 18.4µM* | .
C#CCCOC(=O)N1C2=NC(C(=O)OC)=C(C(=O)OC)[C@@H]3N(C)c4ccccc4[C@]23C[C@H]1C(=O)OC | 4.9% | 3.7% | -10.6% | 1.5% | -12.4% | 0.3%
Cc1cc(C)c2c(N)c(C(=O)c3ccc(Cl)cc3Cl)sc2n1 | 10.7% | 10.3µM* | 18.4µM* | -9.7% | ? | -18.7%
C(=N\Nc1nc2ccccc2[nH]1)/c1ccccc1 | 10µM* | ? | ? | ? | ? | 8.7%
Cc1ccccc1C(=O)N1CCCC(CCC(=O)N2CCN(c3ccccn3)CC2)C1 (configuration not stated) | -22.5% | -17.2% | ? | 1.6% | -4.9% | 24.7%
O=C(Nc1ccc(N2CCOCC2)cc1)c1ccc(S(=O)(=O)NCc2ccco2)cc1 | -12.3% | 28.5% | 0.3% | 4.4% | 19.2% | 6.6%
CCc1nncn1C1CCN(S(=O)(=O)c2ccccc2)CC1 | . | . | . | . | . | 20.4%
Cc1cccc(OCC(=O)N2CCC3(CC2)NC(=O)N(c2cccc(F)c2)N3)c1 | . | . | . | . | . | 2.24µM*
COc1cc(NC(=O)c2cc3ccccc3cc2OC)ccc1NC(=O)c1cccs1 | 0.0% | 14.6µM* | 13µM* | -12.1% | 23.1µM* | .
Cc1nnc(-c2cc(-c3ccc(CO)cc3)ccn2)n1Cc1ccncc1 | . | . | . | . | . | 30.9%[176 µM]
Cc1cc(NC(=O)N(Cc2ccco2)C2CCCC2)no1 | . | . | . | . | . | 6.1%
O=C(CN1C(=O)C2(SCC(=O)N2c2ccc(Cl)cc2)c2ccccc21)NCCc1ccccc1 (configuration not stated) | . | . | 18.4µM* | . | ? | -10.4%
CCOc1ccc(CNC(=O)c2ccc(NC(=O)N3CCSc4ncccc43)cc2)cc1 | . | . | ? | . | ? | -23.9%
OC1(c2csc(CN3CCN(c4ccccn4)CC3)n2)CCN(Cc2ccc(F)cc2)CC1 | . | . | . | . | . | 49.6%
COc1ccccc1Cn1c(C(C)NC(=O)c2ccco2)nc2ccccc21 (configuration not stated) | . | . | . | . | . | -3.3%
O=C1c2cnc(-c3cc4ccccc4o3)nc2OCCN1c1ccccc1 | . | . | . | . | . | 22.7%[176 µM]
CCOC(=O)c1c(NC(=O)CN2CCN(S(=O)(=O)c3cc(Cl)ccc3Cl)CC2)sc(C(=O)N(C)C)c1C | . | . | ? | . | 16.4µM* | -19.9%
CCCCCC1CCC(C2CCC(C(=O)O)CC2)CC1 (configuration not stated) | . | . | . | . | . | 8.1%
Nc1c(S(=O)(=O)c2ccccc2)c2nc3ccccc3nc2n1/N=C/c1ccco1 | -34.6% | ? | ? | -23.5% | ? | ?
SMILES | RORg inh | ELG1 repair inh | TDP1 cell noCPT | VP16 counter | TDP1 cell CPT | ALOX12 inh
O=C(c1cc(-c2ccc(Cl)cc2)nc2ccccc12)N1CCC1 | . | -8.7% | 16.4µM* | . | 18.4µM* | 13.8%
Cc1c(Cl)cccc1NC(=S)NC1CCCC1 | 4.47µM* | -19.9% | -17.4% | 5.62µM* | -1.1% | ?
CCOc1ccccc1Nc1nc(N)nc(CN(C)C2CCCCC2)n1 | 11.2µM* | -8.8% | ? | -9.4% | ? | 40.8%
Cc1ccc(Cl)cc1N(C)C(=O)Cn1ncc2c([nH]c3ccccc32)c1=O | 11.4% | -3.3% | -18.6% | -7.3% | -20.7% | 0.9%
COc1ccc(C(=O)NC(=S)Nc2ccc(CN3CCOCC3)cc2)cc1Br | 7.08µM* | 23.1µM* | 10.3µM* | 17.8µM* | ? | ?
CCOC(=O)C(=O)N(C)c1c(CC)nc2c(OCc3ccccc3OC)cccn12 | . | . | ? | . | -14.1% | ?
COc1ccccc1N1CCN(S(=O)(=O)c2cc(C(=O)Nc3ccc(Oc4ccccc4)cc3)ccc2F)CC1 | . | . | 5.8µM* | . | 3.26µM* | -12.8%
CCC(=O)Nc1ccc(SC2CCCC2)cc1 | . | . | . | . | . | -0.3%
O=C(CN(c1ccc(F)cc1)S(=O)(=O)c1ccccc1)NCc1ccco1 | 13.0% | 3.9% | ? | 17.0% | -24.1% | -8.4%
O=C(CN1C(=O)C(=O)c2ccccc21)NCCc1ccccc1 | 0.9% | 24.2% | ? | -6.1% | ? | -12.9%
COc1ccc2cc(C=O)n(C)c2c1 | . | 1.1% | 3.5% | . | -4.3% | -9.1%
CC(=O)c1cnc2nc(SCc3ccc(Cl)cc3)nn2c1C | ? | -7.9% | ? | 0.9% | -13.7% | 7.6%
COc1ccc(-c2ccc(CCC(=O)O)n2Cc2ccco2)cc1 | 0.3% | -3.9% | -5.3% | 3.4% | -7.1% | ?
CC(=O)c1c(C)[nH]c(C(=O)OCn2nnc3ccccc3c2=O)c1C | 1.3% | 18.4µM* | 16.4µM* | 4.6% | 16.4µM* | -11.1%
COc1ccc(S(=O)(=O)N(C)c2nc3ccccc3n3c(CC(C)C)nnc23)cc1 | 44.3% | -19.4% | 20.6µM* | -7.4% | 25.9µM* | -24.5%
COC(=O)[C@@]12C[C@@H](CC(=O)N3CCN(C(=O)c4ccco4)CC3)C(=O)N(Cc3ccccc3)C1=CCC(C)(C)C2 | . | . | 14.6µM* | . | ? | -1.7%
CC1(NC(=O)c2ccccc2)CCN(CCc2cccs2)C1=O (configuration not stated) | . | 1.1% | -4.2% | . | -21.8% | 7.6%
Cc1ccc(NC(=O)CN(C)S(=O)(=O)c2cccc3nsnc23)cc1 | 26.8% | -27.7% | -8.9% | 4.1% | -2.5% | 8.3%
COCc1cc(C)nc2sc(C(=O)N3CCCC3)c(N)c12 | -0.4% | 6.5% | -18.6% | 0.1% | -16.4% | 1.4%
COc1cccc(-c2nnc3sc(NC(=O)C(C)C)nn23)c1 | . | . | . | . | . | 5.4%
CC(C)(C)c1nnc(NC(=O)CCS(=O)(=O)Cc2ccccc2)s1 | 30.1% | -1.7% | 11.6µM* | 15.0% | 9.2µM* | -7.5%
